The values below come from PubChem BioAssay (Tox21).

Records with an inconclusive call do not appear. Unmarked numbers belong to inactive results. Calls of active or inactive are those of the source. Unless noted, calls follow the shape of the dose curve; as a rule, active = well fitted curve in the direction sought with a large enough effect in the repeat runs; inconclusive = weak or mixed curves; inactive = no such curve, though single readings can be large; an effect the other way counts as inactive or inconclusive.

Assay [1] can be described thus: qHTS assay to identify small molecule antagonists of the estrogen related receptor (ERR) signaling pathway from Tox21 library - cell viability counter screen (AID 1224834). Also: nearly all actives have a fitted effect of over 30% in size. As to viability change, negative = cytotoxic: % is scaled to controls: 0 for no effect and ±100 for the full control effect. Put shortly:
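CellTiter-Fluor fluorescence measured; ERR cells; 17.5 h compound incubation at 37 C; 30 min reagent step.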

Assay [2] concerns the target Luciferin 4-monooxygenase (Photinus pyralis) (UniProt P08659). Description: qHTS assay to identify small molecule inhibitors of firefly luciferase (AID 1224835). Also: nearly all actives have a fitted effect of over 25% in size. As to activity change, negative = inhibition: series mostly up to about 120 µM; % is scaled to controls: 0 for no effect and ±100 for the full control effect. In short, it runs like this:
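Quantitative HTS format; KM concentrations of both substrates. Purified P. pyralis FLuc activity quantified from luminescence images.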

Assay [3] is described as follows: qHTS assay to identify small molecule agonists of the constitutive androstane receptor (CAR) signaling pathway - cell viability counter screen (AID 1224836). Also: nearly all actives have a fitted effect of over 45% in size. As to viability change, negative = cytotoxic: series mostly up to about 92 µM; % is scaled to controls: 0 for no effect and ±100 for the full control effect. In short, it runs like this:
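Double-stable HepG2 hepatoma cells (hCAR plus CYP2B6-2.2kb) are treated for 23 h at 37 C with test compounds in 15-point concentration series. PK11195 at 0.75 uM final is co-added. Cell viability is quantified by CellTiter-Fluor.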

Assay [4] can be described thus: qHTS assay to identify small molecule antagonists of the constitutive androstane receptor (CAR) signaling pathway - cell viability counter screen (AID 1224837). Also: nearly all actives have a fitted effect of over 45% in size. As to activity change, negative = cytotoxicity: series mostly up to about 92 µM; % is scaled to controls: 0 for no effect and ±100 for the full control effect. Put shortly: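 Using CellTiter-Fluor, viability is scored in HepG2 cells stably carrying hCAR and a 2.2kb CYP2B6 reporter after 23 hr compound exposure across 15 concentrations, with CITCO present at 50 nM.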

For assay [5], the target named is Nuclear receptor subfamily 1 group I member 3 (Homo sapiens) (UniProt Q14994). The experiment in a line: qHTS assay to identify small molecule antagonists of the constitutive androstane receptor (CAR) signaling pathway (AID 1224838).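 Also: HepG2 cells stably expressing hCAR with CYP2B6 luciferase reporter stimulated by CITCO; nearly all actives have a fitted effect of over 40% in size.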 In short, it runs like this:
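Reporter luminescence was quantified after 24 h exposure of hCAR/CYP2B6-2.2kb double-stable HepG2 cells to compounds at 15 concentrations in the presence of 50 nM CITCO final.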

For assay [6] the target is unchanged. The experiment in a line: qHTS assay to identify small molecule agonists of the constitutive androstane receptor (CAR) signaling pathway (AID 1224839). Also: nearly all actives have a fitted effect of over 15% in size. Put shortly:
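Readout: firefly luciferase luminescence via ONE-Glo. System: HepG2 double-stable for hCAR and CYP2B6-2.2kb. Conditions: 15-point compound titration, PK11195 at 0.75 uM final, 24 h incubation.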

Assay [7] in a line: qHTS assay to identify small molecule antagonists of the estrogen related receptor signaling pathway with the pleiotropic PPARgamma coactivator (PGC) from Tox21 10K library - cell viability counter screen (AID 1224840; active = well fitted cell-killing curve with a large enough effect in the repeat runs, not every such curve was filed as active; also: nearly all actives have a fitted effect of over 40% in size). In short, it runs like this: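 Here the PGC/ERR cells serve as a cytotoxicity control: they are exposed to compounds for 17.5 hours at 37 C, and live-cell signal is quantified using CellTiter-Fluor fluorescence.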

Assay [8] concerns the target Thyrotropin receptor (Homo sapiens) (UniProt P16473). The experiment in a line: qHTS assay to identify small molecule agonists of the thyroid stimulating hormone receptor (TSHR) signaling pathway (AID 1224843; calls by dose curve; also: nearly all actives have a fitted effect of over 45% in size). In short, it runs like this:
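TSHR-expressing HEK293 cells (800 per well) were exposed to compounds for 30 min at room temperature. cAMP was then detected by HTRF competition with cAMP-d2 and anti-cAMP cryptate, read after 1 h at room temperature. Fifteen concentrations, triplicate.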

Assay [9] can be described thus: qHTS assay to identify small molecule agonists of the estrogen related receptor signaling pathway with the pleiotropic PPARgamma coactivator (PGC) from Tox21 10K library (AID 1224842). Also: nearly all actives have a fitted effect of over 15% in size. Put shortly: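 PGC/ERR reporter cells (NTP line) were seeded 2,000 per well, rested 6 h at 37 C/5% CO2, then pin-dosed with compounds in DMSO for 18 h at 37 C; luciferase read by One-Glo luminescence after 30 min at room temperature.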

A short description of assay [10]: qHTS assay to identify small molecule antagonists of the estrogen related receptor signaling pathway with the pleiotropic PPARgamma coactivator (PGC) from Tox21 10K library (AID 1224841; call rule not given here; also: actives are mostly falling curves and most rising ones were filed inactive; nearly all actives have a fitted effect of over 50% in size). In short, it runs like this: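 Each well held 2,000 PGC/ERR cells, pre-incubated six hours (37 C, 5% CO2). Test substances in DMSO were added by pin tool and left for 18 h at 37 C before luciferase detection by One-Glo.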
Potency is read from the fitted curve at half-maximal effect.

Sequence of Nuclear receptor subfamily 1 group I member 3 (Homo sapiens) (Q14994 whole entry, looked up): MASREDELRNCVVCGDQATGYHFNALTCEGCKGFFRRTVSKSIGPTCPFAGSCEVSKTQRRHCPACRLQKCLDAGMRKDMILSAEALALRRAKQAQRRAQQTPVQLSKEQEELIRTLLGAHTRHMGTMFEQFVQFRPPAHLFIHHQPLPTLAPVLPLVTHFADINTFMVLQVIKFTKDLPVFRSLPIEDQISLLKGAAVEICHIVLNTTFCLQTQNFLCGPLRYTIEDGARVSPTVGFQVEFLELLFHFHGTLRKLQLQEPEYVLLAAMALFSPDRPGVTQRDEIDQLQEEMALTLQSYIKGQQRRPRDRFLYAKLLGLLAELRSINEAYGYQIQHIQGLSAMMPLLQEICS
Sequence of Luciferin 4-monooxygenase (Photinus pyralis) (P08659 whole entry, looked up): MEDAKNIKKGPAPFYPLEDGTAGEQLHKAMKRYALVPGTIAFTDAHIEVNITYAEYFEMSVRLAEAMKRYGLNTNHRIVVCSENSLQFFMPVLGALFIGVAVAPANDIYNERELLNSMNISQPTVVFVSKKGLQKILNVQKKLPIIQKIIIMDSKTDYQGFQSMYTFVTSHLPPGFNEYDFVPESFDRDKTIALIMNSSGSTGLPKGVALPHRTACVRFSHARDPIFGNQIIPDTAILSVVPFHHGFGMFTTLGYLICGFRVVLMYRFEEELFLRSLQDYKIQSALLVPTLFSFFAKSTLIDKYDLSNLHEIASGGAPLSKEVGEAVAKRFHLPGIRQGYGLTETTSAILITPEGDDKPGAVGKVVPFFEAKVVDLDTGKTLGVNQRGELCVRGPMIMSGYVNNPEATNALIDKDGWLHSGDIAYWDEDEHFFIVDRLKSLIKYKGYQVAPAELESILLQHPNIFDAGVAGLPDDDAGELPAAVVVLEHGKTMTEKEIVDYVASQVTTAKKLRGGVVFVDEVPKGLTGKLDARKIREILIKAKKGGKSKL
Sequence of Thyrotropin receptor (Homo sapiens) (P16473 whole entry, looked up): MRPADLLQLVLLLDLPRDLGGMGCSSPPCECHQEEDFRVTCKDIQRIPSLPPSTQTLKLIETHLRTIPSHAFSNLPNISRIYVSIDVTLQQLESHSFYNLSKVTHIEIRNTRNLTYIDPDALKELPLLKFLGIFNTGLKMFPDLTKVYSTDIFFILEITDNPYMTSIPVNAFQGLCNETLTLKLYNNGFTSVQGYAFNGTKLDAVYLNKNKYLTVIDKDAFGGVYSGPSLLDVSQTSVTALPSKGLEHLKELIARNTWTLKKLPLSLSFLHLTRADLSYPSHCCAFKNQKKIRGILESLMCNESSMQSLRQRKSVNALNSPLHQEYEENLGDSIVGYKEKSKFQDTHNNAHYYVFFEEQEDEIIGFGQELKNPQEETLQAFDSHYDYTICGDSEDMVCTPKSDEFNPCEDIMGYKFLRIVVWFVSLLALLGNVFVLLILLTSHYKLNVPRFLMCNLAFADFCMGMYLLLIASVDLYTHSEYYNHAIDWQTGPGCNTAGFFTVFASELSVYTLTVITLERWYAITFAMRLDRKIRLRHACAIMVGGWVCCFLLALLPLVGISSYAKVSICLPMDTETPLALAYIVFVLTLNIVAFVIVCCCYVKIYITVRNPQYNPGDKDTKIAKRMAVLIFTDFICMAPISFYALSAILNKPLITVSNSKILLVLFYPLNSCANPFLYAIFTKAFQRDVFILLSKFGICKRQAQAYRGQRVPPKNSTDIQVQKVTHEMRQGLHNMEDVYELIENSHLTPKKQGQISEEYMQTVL

Take `Cc1ccc(O)c(C(C)(C)C)c1`: the Potency entry in assay [1], in assay [2], in [3], in assay [4], in [5] and in assay [6] was “inactive” throughout. For the same molecule, the Potency entry in [7] and in [8] was “inactive” in each case.
In the case of `CCOC(=O)/C=C(C)/C=C/C=C(C)/C=C/c1c(C)cc(OC)c(C)c1C`, the Potency entry in [1], in assay [2], in [3], in [4], in assay [5] and in [6] was “inactive” in each case. Besides, the Potency entry in assay [7] and in [8] was “inactive” in each case.
In the case of `Fc1ccc(C(c2ccc(F)cc2)N2CCN(C/C=C/c3ccccc3)CC2)cc1`, in assay [1], the Potency was 26.6 µM (active). Besides, the Potency entry in assay [2], in [3], in assay [4], in assay [5], in assay [6] and in [9] was “inactive” in each case. The Potency entry in [8] was “inactive”.
Turning to `CC[C@H](c1ccc(O)cc1)[C@@H](CC)c1ccc(O)cc1`, the figures for the Potency in [1] and in assay [5] were 27.3 µM (active) and 0.473 µM (active), respectively. The Potency entry in [2], in [3], in assay [4] and in assay [7] was “inactive” each time.
For the molecule `Clc1ccc2cc3ccccc3cc2c1`, the Potency result in assay [1], in [2], in assay [3], in [4], in assay [5] and in [7] was “inactive” each time. In addition, the Potency is 54.4 µM (active) in [6] and 68.5 µM (active) in assay [9].
As to `Clc1ccc2n[nH]nc2c1`, the Potency result in [1], in assay [2], in assay [3], in assay [4], in [5] and in assay [6] was “inactive” throughout. Besides, the Potency entry in [7] and in assay [8] was “inactive” in each case.
`[Cl][Bi]([Cl])([c]1ccccc1)([c]1ccccc1)[c]1ccccc1`: the Potency was 13.6 µM (active) in assay [1]; 12.6 µM (active) in assay [2]; 21.6 µM (active) in assay [3]; 19.2 µM (active) in assay [4]; 12.1 µM (active) in assay [5]; 6.08 µM (active) in assay [7]. Moreover, in assay [8], the Potency is 2.16 µM (active). Also, the Potency result in [6] was “inactive”.
For `COC(=O)c1cc(Cl)ccc1OC`, the Potency entry in assay [1], in [2], in [3], in [4], in assay [5] and in [6] was “inactive” each time. Besides, the Potency entry in assay [7] and in assay [8] was “inactive” throughout.
Turning to `CCCN(CCC)C(=O)C(CCC(=O)OCCCN1CCN(CCOC(=O)Cc2c(C)n(C(=O)c3ccc(Cl)cc3)c3ccc(OC)cc23)CC1)NC(=O)c1ccccc1` (stereo unspecified), the Potency in assay [1] is 23.7 µM (active); in [3], 23.7 µM (active); in assay [4] it was 26.6 µM (active); in assay [10], 29.8 µM (active). The Potency result in [2], in [5], in assay [6], in [9] and in assay [8] was “inactive” in each case.
With `Cc1c(C)c2c(c(C)c1O)CCC(C)(COc1ccc(CC3SC(=O)NC3=O)cc1)O2` (stereo unspecified), the Potency entry in [1], in assay [2], in assay [3], in assay [4], in assay [5] and in [6] was “inactive” throughout. Also, the Potency result in [7] and in assay [8] was “inactive” each time.
As to `Cc1cccc(S(=O)(=O)O)c1C`, the Potency entry in assay [1], in [2], in [3], in assay [4], in [5] and in [7] was “inactive” throughout. Further, the Potency result in assay [8] was “inactive”.
On to `Clc1ccc(C(Cn2ccnc2)OCc2ccc(Sc3ccccc3)cc2)c(Cl)c1` (stereo unspecified), for which the Potency entry in [1], in assay [2], in assay [3], in assay [4], in assay [5] and in assay [6] was “inactive” each time. Also, the Potency entry in [7] and in [8] was “inactive” throughout.
Regarding `CCCCCOc1ccccc1/C(=C\SC)n1ccnc1`, the figures for the Potency in assay [1], in assay [10] and in assay [8] were 29.8 µM (active), 15 µM (active) and 21.1 µM (active), respectively. Also, the Potency result in [2], in assay [3], in assay [4], in assay [7] and in assay [9] was “inactive” in each case.
For `O=C(Nc1cccc(Cl)c1)OCC#CCCl`, the Potency in [1] is 54.5 µM (active); in assay [2], 44.8 µM (active); in assay [3], 54.5 µM (active); in assay [4], 38.6 µM (active); in assay [7], 48.6 µM (active); in assay [10], 21.7 µM (active). In addition, the Potency entry in assay [9] was “inactive”.
As to `CC(NN)c1ccccc1` (stereo unspecified), the viability change, negative = cytotoxic in [1] is 6.9% [at 19 µM]; in assay [3] it was -0.8% [at 19 µM]; in assay [7] it was -1.05% [at 19 µM]. Further, in assay [2], the activity change, negative = inhibition is -10.4% [at 23.6 µM]. Further, in assay [4], the activity change, negative = cytotoxicity is 5.95% [at 19 µM]. In [5], the activity, negative = inhibition was 27.3% [at 19 µM]. Also, the activation in assay [8] was -0.741% [at 19 µM].
With `C=C(C)C(=O)OCC[N+](C)(C)C`, the Potency result in assay [1], in [2], in assay [3], in assay [4], in assay [5] and in [7] was “inactive” throughout. The Potency result in [8] was “inactive”.
Turning to `CSc1cnc(C)cn1`, the Potency entry in assay [1], in [2], in assay [3], in assay [4], in [7] and in assay [8] was “inactive” in each case.
Regarding `CCCC/C=C/CCCCO`, the Potency entry in assay [1], in assay [2], in assay [3], in [4], in [7] and in assay [8] was “inactive” each time.
As for `COC(=O)C1=C(C)NC(C)=C(C(=O)OCCc2ccc(N3CCN(C(c4ccccc4)c4ccccc4)CC3)cc2)C1c1cccc([N+](=O)[O-])c1` (stereo unspecified), the Potency result in [1], in assay [2], in assay [3], in [4] and in [7] was “inactive” throughout.
Turning to `O=C(NO)C1(NS(=O)(=O)c2ccc(Oc3ccc(F)cc3)cc2)CCOCC1`, the Potency entry in [1], in [2], in [3], in assay [4], in assay [7] and in assay [9] was “inactive” each time.
For the molecule `CC(C)(C)NC(=O)[C@@H]1C[C@@H]2CCCC[C@@H]2CN1C[C@@H](O)[C@H](Cc1ccccc1)NC(=O)[C@H](CC(N)=O)NC(=O)c1ccc2ccccc2n1`, the Potency in assay [1] was 24.7 µM (active); in [3] it was 31 µM (active); in assay [4], 24.7 µM (active); in assay [7], 31 µM (active); in assay [10], 27.7 µM (active); in [8] it was 27.7 µM (active). Besides, the Potency entry in assay [2], in assay [6] and in assay [9] was “inactive” each time.
Consider `CNC(=O)c1ccccc1`, for which the Potency entry in assay [1], in assay [2], in assay [3], in [4], in assay [7] and in [8] was “inactive” throughout.
Consider `CC1=C(C(=O)OC(C)C)C(c2cccc([N+](=O)[O-])c2)C(C(=O)OC2CN(C(c3ccccc3)c3ccccc3)C2)=C(N)N1` (stereo unspecified), for which the Potency in [1] is 29.8 µM (active); in assay [3], 29.8 µM (active); in [4], 29.8 µM (active); in assay [7], 29.8 µM (active); in [10] it was 26.6 µM (active). Also, the Potency result in assay [2], in [6] and in [9] was “inactive” in each case.
In the case of `CC/C(=C(\c1ccc(O)cc1)c1ccc(OCCN(C)C)cc1)c1ccccc1`, the Potency in assay [1] is 68.7 µM (active); in [3], 68.7 µM (active); in assay [4], 68.7 µM (active); in assay [7], 48.7 µM (active). Also, the Potency result in assay [2], in [6] and in [9] was “inactive” each time.
